Measurements published in PubChem BioAssay.
Activity calls are given as the source filed them.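 Rule for the calls: active = normalized viability below 100% at a tested concentration; inactive = the rest.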 *1 amine or outer side, *2 acyl side, *3 side chain or, on linkers, in order; H or OH if unused. Where a SMILES comes first, the peptide text is derived from it. Bridges are numbered along the chain shown (N, C = ends). Roman numbers before positions name the chains, in order. [ ]: non-standard residue; d: D form. Hexamethylenediamine = C(CCCN[*:2])CCN[*:1]; Dip = N[C@H](C(=O)O)C(c1ccccc1)c1ccccc1; Chg = N[C@H](C(=O)O)C1CCCCC1; NMeA = CN[C@@H](C)C(=O)O

Experiment: ovarian cancer cell viability with rucaparib, profiling panel, oncology-focused library, rucaparib conditional (AID 1508598)
Details: patient-derived ovarian cancer cells, CellTiter-Glo viability, 144 h, hits give low values
[1] = at 0.000305 µM, OCI-C5x cells, with rucaparib 10 µM, 100% = cells with rucaparib alone
[2] = at 0.000305 µM, OCI-C5x cells, without rucaparib
[3] = at 0.000305 µM, OCI-P5x cells, with rucaparib 20 µM, 100% = cells with rucaparib alone
[4] = at 0.000305 µM, OCI-P5x cells, without rucaparib
[5] = at 0.00122 µM, OCI-C5x cells, with rucaparib 10 µM, 100% = cells with rucaparib alone
[6] = at 0.00122 µM, OCI-C5x cells, without rucaparib
[7] = at 0.00122 µM, OCI-P5x cells, with rucaparib 20 µM, 100% = cells with rucaparib alone
[8] = at 0.00122 µM, OCI-P5x cells, without rucaparib
[9] = at 0.00488 µM, OCI-C5x cells, with rucaparib 10 µM, 100% = cells with rucaparib alone
[10] = at 0.00488 µM, OCI-C5x cells, without rucaparib
[11] = at 0.00488 µM, OCI-P5x cells, with rucaparib 20 µM, 100% = cells with rucaparib alone
[12] = at 0.00488 µM, OCI-P5x cells, without rucaparib
[13] = at 0.0195 µM, OCI-C5x cells, with rucaparib 10 µM, 100% = cells with rucaparib alone
[14] = at 0.0195 µM, OCI-C5x cells, without rucaparib
[15] = at 0.0195 µM, OCI-P5x cells, with rucaparib 20 µM, 100% = cells with rucaparib alone
[16] = at 0.0195 µM, OCI-P5x cells, without rucaparib
[17] = at 0.0781 µM, OCI-C5x cells, with rucaparib 10 µM, 100% = cells with rucaparib alone
[18] = at 0.0781 µM, OCI-C5x cells, without rucaparib
[19] = at 0.0781 µM, OCI-P5x cells, with rucaparib 20 µM, 100% = cells with rucaparib alone
[20] = at 0.0781 µM, OCI-P5x cells, without rucaparib
[21] = at 0.313 µM, OCI-C5x cells, with rucaparib 10 µM, 100% = cells with rucaparib alone
[22] = at 0.313 µM, OCI-C5x cells, without rucaparib
[23] = at 0.313 µM, OCI-P5x cells, with rucaparib 20 µM, 100% = cells with rucaparib alone
[24] = at 0.313 µM, OCI-P5x cells, without rucaparib
[25] = at 1.25 µM, OCI-C5x cells, with rucaparib 10 µM, 100% = cells with rucaparib alone
[26] = at 1.25 µM, OCI-C5x cells, without rucaparib
[27] = at 1.25 µM, OCI-P5x cells, with rucaparib 20 µM, 100% = cells with rucaparib alone
[28] = at 1.25 µM, OCI-P5x cells, without rucaparib
[29] = at 5 µM, OCI-C5x cells, with rucaparib 10 µM, 100% = cells with rucaparib alone
[30] = at 5 µM, OCI-C5x cells, without rucaparib
[31] = at 5 µM, OCI-P5x cells, with rucaparib 20 µM, 100% = cells with rucaparib alone
[32] = at 5 µM, OCI-P5x cells, without rucaparib

Measured: viability

CC(C)C[C@H](NP(=O)(O)O[C@@H]1O[C@@H](C)[C@H](O)[C@@H](O)[C@H]1O)C(=O)N[C@@H](Cc1c[nH]c2ccccc12)C(=O)O
inactive: [1] 124% | [2] 113% | [3] 105% | [5] 127% | [6] 113% | [8] 103% | [9] 127% | [10] 116% | [11] 104% | [13] 122% | [14] 106% | [15] 101% | [17] 121% | [18] 107% | [21] 124% | [22] 103% | [25] 132% | [26] 117% | [29] 123% | [30] 104%
active: [4] 99.9% | [7] 97.2% | [12] 96.5% | [16] 93.9% | [19] 99.3% | [20] 96.3% | [23] 98.1% | [24] 98.7% | [27] 94.3% | [28] 91.1% | [31] 88.8% | [32] 92%

CC[C@]1(O)C[C@@H]2CN(CCc3c([nH]c4ccccc34)[C@@](C(=O)OC)(c3cc4c(cc3OC)N(C=O)[C@@H]3C45CCN4CC=C[C@](CC)([C@H]45)[C@H](OC(C)=O)[C@]3(O)C(=O)OC)C2)C1 (stereo partly drawn)
active: [2] 99.3% | [3] 88.8% | [4] 86.4% | [6] 98.8% | [8] 90.1% | [12] 86.3% | [13] 88.9% | [14] 66.1% | [15] 70.6% | [16] 25.9% | [17] 45.1% | [18] 37.2% | [19] 51% | [20] 17.4% | [21] 42.3% | [22] 27.2% | [23] 56.1% | [24] 16.7% | [25] 34.8% | [26] 21.4% | [27] 51% | [28] 12.7% | [29] 41.7% | [30] 24.9% | [31] 50.9% | [32] 13.1%
inactive: [1] 113% | [5] 120% | [7] 102% | [9] 101% | [10] 103% | [11] 105%

CN[C@@H](C)C(=O)N[C@H](C(=O)N1CCC[C@H]1C(=O)N[C@H](C(=O)NCCCCCCNC(=O)[C@@H](NC(=O)[C@@H]1CCCN1C(=O)[C@@H](NC(=O)[C@H](C)NC)C1CCCCC1)C(c1ccccc1)c1ccccc1)C(c1ccccc1)c1ccccc1)C1CCCCC1 (I: H-[NMeA][Chg]P[Dip] / II: H-[NMeA][Chg]P[Dip]; linker I:C-II:C via Hexamethylenediamine)
inactive: [1] 121% | [2] 115% | [5] 119% | [6] 106% | [9] 129% | [10] 111% | [13] 115% | [14] 108% | [17] 110% | [18] 112% | [21] 114% | [22] 116% | [26] 105% | [30] 120%
active: [3] 85.6% | [4] 93.2% | [7] 95.3% | [8] 94.9% | [11] 83.7% | [12] 94.7% | [15] 81.4% | [16] 99.5% | [19] 39.3% | [20] 85.3% | [23] 19.6% | [24] 54.1% | [25] 96.9% | [27] 13.6% | [28] 21.5% | [29] 89.4% | [31] 0.911% | [32] 7.49%

C[C@]12CCC(=O)C=C1CC[C@@H]1[C@H]2[C@H](O)C[C@@]2(C)[C@H]1CC[C@@]2(O)C(=O)CO
active: [7] 98.6% | [32] 99.3%
inactive: [1] 107% | [2] 119% | [3] 105% | [4] 115% | [5] 109% | [6] 116% | [8] 109% | [9] 114% | [10] 121% | [11] 102% | [12] 117% | [13] 110% | [14] 128% | [15] 109% | [16] 112% | [17] 112% | [18] 132% | [19] 103% | [20] 115% | [21] 103% | [22] 119% | [23] 104% | [24] 114% | [25] 111% | [26] 118% | [27] 103% | [28] 114% | [29] 125% | [30] 120% | [31] 103%
